# From the supplement of paper PMC12636033
# ± gives the standard deviation of the averaged measurements. Over roughly 33,000 sequences, “E-score (rank enrichment, -0.5 to 0.5)” has its median near -0.0043; the highest 2% begin near 0.24. This is one part of a sample in which the highest values are shown more often than they occur.
# Test system: 2Sp-muMax20 (muMax20 with two 2,6-bis(methyl)pyridine Cys staples)
# Assay: PBM 8-mer E-score (E-score (rank enrichment, -0.5 to 0.5)); higher = stronger preferential binding
# Procedure: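 Protein binding microarray (universal PBM chip covering all 10-mers in fixed probe flanks) with chemically synthesized human Max(13-93) bHLH-LZ analogs (not full-length Max) bearing noncanonical residues (hArg, Tha, Aib, Nle at 65) and aromatic Cys staples. Read-out per 8-mer (and its reverse complement): E-score (rank-based enrichment, -0.5 to 0.5) and Z-score of median probe intensity.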
row,Sequence,PBM 8-mer E-score
1,GATTATAA,0.154 ± 0.034
2,ACAACGGA,-0.0195 ± 0.029
3,ACGTGGTA,0.146 ± 0.11
4,CCGCTGGA,-0.157 ± 0.04
5,AAGGGGGG,-0.275 ± 0.053
6,ATGCTTGG,0.102 ± 0.0062
7,CCACATGG,0.161 ± 0.014
8,AATAACAT,0.221 ± 0.13
9,AATAGTAG,0.0793 ± 0.083
10,CTTTCGGA,-0.125 ± 0.009
11,GAGCTGAA,0.0148 ± 0.13
12,CTGTAGAA,0.0793 ± 0.045
13,CCATTTAC,0.106 ± 0.12
14,ACGTGGAT,0.2668 ± 0.0015
15,ACCAAAGC,0.0731 ± 0.02
16,ATTAATTA,0.312 ± 0.065
17,GATAATCC,-0.0127 ± 0.051
18,GAGCAGTA,0.113 ± 0.0065
19,TTCGAAAA,0.0928 ± 0.011
20,CTAAATAC,0.249 ± 0.037
21,CGAGTAAG,0.0344 ± 0.035
22,CATGGGGA,0.124 ± 0.043
23,CACGCGGC,0.299 ± 0.034
24,TGTATAAA,0.254 ± 0.018
25,ATAACTTG,0.241 ± 0.012

row,Sequence,PBM 8-mer E-score
1,CTCATTAC,0.197 ± 0.087
2,ACCTAAGT,-0.0381 ± 0.043
3,CCCGTGGC,-0.328 ± 0.013
4,AGGGTATG,0.178 ± 0.066
5,CTCCTGCC,0.0184 ± 0.066
6,TTTATAAA,0.246 ± 0.074
7,ATATAACA,0.184 ± 0.057
8,AGTTTAAA,0.181 ± 0.021
9,TATCGACA,-0.0261 ± 0.032
10,CCATAATC,0.159 ± 0.019
11,AGCCTTGG,0.0479 ± 0.022
12,TGGGGAAA,0.306 ± 0.022
13,AACTTTAA,0.0575 ± 0.063
14,GTAAATAA,0.157 ± 0.059
15,AAAAATAA,0.0898 ± 0.087
16,GACTAGAA,0.177 ± 0.023
17,AATGCATT,0.356 ± 0.017
18,AACAAGTT,0.0512 ± 0.042
19,TACAATAA,0.321 ± 0.051
20,ATTAACGA,0.0547 ± 0.19
21,CCACATGA,0.241 ± 0.053
22,AACAGGAA,-0.0894 ± 0.071
23,ATAACACG,0.269 ± 0.011
24,AATATTGG,0.0895 ± 0.038
25,CGCCCACA,0.216 ± 0.018

row,Sequence,PBM 8-mer E-score
1,ACCCACGT,0.284 ± 0.0034
2,ACACAATA,0.247 ± 0.029
3,AGCTACGC,0.0669 ± 0.0082
4,GAGTTATA,0.104 ± 0.048
5,ATTGTTTA,-0.0168 ± 0.043
6,ATCTGTTC,0.11 ± 0.068
7,GAAAAGGC,0.308 ± 0.013
8,TCGCCCCA,0.246 ± 0.013
9,TCACCCCA,0.276 ± 0.021
10,ACCAGCGA,-0.0875 ± 0.13
11,CTATATAC,0.204 ± 0.022
12,CACAGGGC,-0.258 ± 0.027
13,AATGTTAC,0.0165 ± 0.1
14,ACCTGGTA,-0.129 ± 0.0054
15,ATAATCTG,0.123 ± 0.1
16,AGAGCACG,0.134 ± 0.077
17,ATGATACC,0.11 ± 0.016
18,ATACCAGG,-0.136 ± 0.023
19,GTAGAATA,0.253 ± 0.0027
20,GACTTCAA,0.0921 ± 0.077
21,CGATATAC,0.0494 ± 0.11
22,ACAGTGGC,-0.0719 ± 0.054
23,ACATAGCT,-0.143 ± 0.0071
24,GACGCGGC,-0.08 ± 0.03
25,CCCTATCC,-0.0867 ± 0.098

row,Sequence,PBM 8-mer E-score
1,AATATGGA,0.104 ± 0.011
2,TATGCGCA,0.267 ± 0.026
3,GCAAATAC,0.0657 ± 0.013
4,ATAGTATA,0.11 ± 0.035
5,CCCCCCTA,-0.112 ± 0.073
6,CTTCGAGA,-0.0158 ± 0.028
7,ATAGGGGA,0.138 ± 0.033
8,CATTTTAA,0.167 ± 0.029
9,CATTCGCA,0.0276 ± 0.0019
10,TACATGCA,0.222 ± 0.018
11,AGCACGTC,-0.0658 ± 0.05
12,AGAATTTA,0.284 ± 0.096
13,ATATTGCG,0.117 ± 0.029
14,TGGTGTAA,0.135 ± 0.039
15,CGGATCAA,-0.188 ± 0.075
16,ACCATGCA,0.187 ± 0.0036
17,AGGAGGCG,0.0177 ± 0.059
18,ACAATAAG,0.1254 ± 0.001
19,CTATATAA,0.157 ± 0.081
20,TGTTTAAA,0.278 ± 0.015
21,CTGATTCA,-0.006 ± 0.016
22,AAAATGGG,-0.206 ± 0.0038
23,AATAATGT,0.241 ± 0.044
24,CGGGTCCC,-0.36 ± 0.051
25,ACGTGTCG,0.18 ± 0.033

row,Sequence,PBM 8-mer E-score
1,TCGAGAAA,0.0513 ± 0.046
2,AGGAGTTA,0.109 ± 0.0086
3,AGACCCCC,-0.388 ± 0.063
4,CATGGCTA,0.245 ± 0.055
5,CTGTGATA,-0.0212 ± 0.031
6,ACCCTATA,-0.0592 ± 0.015
7,CAAGAGCC,-0.0162 ± 0.036
8,ATCAAGAC,-0.00991 ± 0.011
9,TCGGAAGA,-0.155 ± 0.038
10,AACGAGCC,-0.0314 ± 0.029
11,CGGCGGGA,-0.183 ± 0.048
12,CATGTTAG,0.111 ± 0.049
13,CAAGGCCG,-0.065 ± 0.016
14,CTGCATAC,0.0466 ± 0.068
15,CTAATATC,0.173 ± 0.038
16,ATCTAACG,0.0512 ± 0.018
17,ATTACAGC,-0.033 ± 0.008
18,ATTTACGA,0.0937 ± 0.12
19,CACATGTG,0.4178 ± 0.00081
20,AAATATCA,0.132 ± 0.038
21,AGTGCAAG,0.0261 ± 0.015
22,ACACATAG,-0.0161 ± 0.023
23,ATAAATAG,0.191 ± 0.021
24,ACTTAGCC,-0.0201 ± 0.091
25,ATATACTA,0.285 ± 0.027

row,Sequence,PBM 8-mer E-score
1,AGGTGTCG,-0.0243 ± 0.082
2,ATGATATG,0.199 ± 0.075
3,ACAAGTCG,0.0191 ± 0.009
4,AATGTGGT,0.0284 ± 0.063
5,AAGCTGTA,0.168 ± 0.027
6,AATCAACC,0.157 ± 0.047
7,AGTTGGTC,-0.13 ± 0.083
8,CCCACCCC,0.332 ± 0.046
9,TAGCCCCA,0.324 ± 0.022
10,GTAATTAC,0.177 ± 0.0081
11,AGATGCCG,-0.118 ± 0.13
12,CGAATGCA,0.32 ± 0.04
13,ACATTCAG,0.0112 ± 0.042
14,ACATATAG,0.174 ± 0.031
15,CCACACAA,0.0212 ± 0.012
16,ATCTACCA,0.119 ± 0.038
17,ACGCGCGC,0.206 ± 0.0084
18,GACACCGA,-0.215 ± 0.025
19,ATGCATCG,0.0497 ± 0.074
20,TTGTACAA,0.331 ± 0.11
21,ATATAGTC,0.238 ± 0.069
22,GGTACAAA,0.0427 ± 0.053
23,CTGGCGGC,-0.155 ± 0.055
24,ACGTGTGG,0.156 ± 0.026
25,ACGAGCCT,-0.00942 ± 0.0098

row,Sequence,PBM 8-mer E-score
1,GCGTGGTA,0.237 ± 0.045
2,GAGGGCAA,0.00807 ± 0.048
3,ACTATACA,0.236 ± 0.052
4,ACTTCACA,0.00636 ± 0.061
5,GTAACATA,0.177 ± 0.016
6,CACTTGAA,0.112 ± 0.02
7,CTAAAGCA,0.0725 ± 0.028
8,CCTCCCCC,-0.0661 ± 0.021
9,AGATGTGG,0.0241 ± 0.00082
10,ATTATAAC,0.247 ± 0.041
11,CGAACATC,0.00373 ± 0.037
12,ACCTTATG,0.0929 ± 0.036
13,CGGAATGA,-0.155 ± 0.06
14,ATGTTTTA,0.0882 ± 0.015
15,GAGACAAC,0.00299 ± 0.013
16,AACGTGGA,0.0553 ± 0.0092
17,CTATGACA,0.106 ± 0.0052
18,CCATGTGC,0.114 ± 0.025
19,ATTACTAC,0.256 ± 0.011
20,CCCACTTC,0.00615 ± 0.027
21,AAATTGAA,0.24 ± 0.083
22,GAAATCAC,0.142 ± 0.072
23,AAGACCCA,0.0969 ± 0.13
